Compound activity deposited in PubChem by National Center for Advancing Translational Sciences (NCATS).
TGFb SMAD3 inh: blocks TGF-b signaling. HepG2 CAGA-GFP TGF-b/SMAD3 reporter, GFP fluorescence, 18 h; TGF-beta stimulated, 500 pg/mL final. Potency, µM (series often up to 46.1 µM), actives largely listed as inhibitors. 1.2% of 410,000 active. AID 588855; further: nearly all actives have a fitted effect of over 65% in size
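GFP signal (ex488/em500-530) from TGF-beta-stimulated HEPG2 CAGA-GFP cells, 500 pg/mL final, 18 h at 37 degrees C in DMEM plus 1% FBS, normalized to unstimulated and DMSO-stimulated controls.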
DT40 TDP1 no CPT: qHTS for Inhibitors of human tyrosyl-DNA phosphodiesterase 1 (TDP1): qHTS in cells in absence of CPT; DT40 Tdp1-/- hTDP1 cells, no CPT, ATP luminescence, 48 h; Potency, µM (titrated, usually from 46.2 µM), actives largely listed as inhibitors; 15% of 420,000 active; AID 686978, 2013; further: nearly all actives have a fitted effect of over 55% in size
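A cellular qHTS used chicken DT40 cells lacking endogenous Tdp1 but carrying stably transfected human TDP1. Compounds were applied without camptothecin, and cell growth kinetics were judged by ATP-dependent luminescence after ≥48 hr.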
IL-1B inflam inh: blocks inflammasome-driven IL-1 beta release | activity change, % at 57.5 µM | 4.7% of 360,000 active | AID 743279 | THP-1 LPS/ATP IL-1B secretion, AlphaLISA, 16 h; stronger effect = lower value; in the data active means activity change below about -50%; inconclusive means mostly about -30% to -49%
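Secreted IL-1B measured by AlphaLISA bead assay after 16 h compound exposure of THP-1 cells; compounds (final up to 57.5 uM) added 1 h before LPS (250 ng/mL) and ATP (1.25 mM) stimulation; lower signal means less secretion.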
TDP1 cell CPT: DT40-hTDP1 cell growth loss with CPT. 12% of 420,000 active. Potency, µM (series often up to 46.2 µM), most hits filed as inhibitors. chicken DT40 Tdp1-/-;hTDP1 cells + 20 nM CPT, ATP luminescence, 48 h; further: nearly all actives have a fitted effect of over 55% in size
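Chicken DT40 Tdp1-/- cells complemented with human TDP1, 400 cells/well, exposed to compounds plus 20 nM camptothecin for at least 48 h at 37 C; viability read as ATP content by CellTiter-Glo luminescence.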
HepG2 viability: kills HepG2 cells in TGF-b inhibitor counter-screen; HepG2 CAGA-GFP viability, ATP luminescence, 18 h; Potency, µM (top dose mostly 46.1 µM), actives largely listed as cytotoxic; 0.76% of 410,000 active; AID 588856
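CellTiter-Glo luminescence gave cytotoxicity after 18 hours at 37 degrees C. The cells were HepG2 CAGA-GFP in 1% FBS DMEM, stimulated with 500 pg/mL TGF-beta after compound addition. %Activity was normalised to no-cell wells (complete cell-killing) and DMSO (no toxicity), and curves were fitted and classified.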
TDP1 inh: blocks human tyrosyl-DNA phosphodiesterase 1; 0.28% of 350,000 active; Potency, µM (highest dose often 130 µM), usual class: inhibitors; recombinant TDP1, AlphaScreen DNA substrate cleavage; AID 485290; Q9NUW8; further: nearly all actives have a fitted effect of over 40% in size
Target sequence (Q9NUW8 whole entry, looked up): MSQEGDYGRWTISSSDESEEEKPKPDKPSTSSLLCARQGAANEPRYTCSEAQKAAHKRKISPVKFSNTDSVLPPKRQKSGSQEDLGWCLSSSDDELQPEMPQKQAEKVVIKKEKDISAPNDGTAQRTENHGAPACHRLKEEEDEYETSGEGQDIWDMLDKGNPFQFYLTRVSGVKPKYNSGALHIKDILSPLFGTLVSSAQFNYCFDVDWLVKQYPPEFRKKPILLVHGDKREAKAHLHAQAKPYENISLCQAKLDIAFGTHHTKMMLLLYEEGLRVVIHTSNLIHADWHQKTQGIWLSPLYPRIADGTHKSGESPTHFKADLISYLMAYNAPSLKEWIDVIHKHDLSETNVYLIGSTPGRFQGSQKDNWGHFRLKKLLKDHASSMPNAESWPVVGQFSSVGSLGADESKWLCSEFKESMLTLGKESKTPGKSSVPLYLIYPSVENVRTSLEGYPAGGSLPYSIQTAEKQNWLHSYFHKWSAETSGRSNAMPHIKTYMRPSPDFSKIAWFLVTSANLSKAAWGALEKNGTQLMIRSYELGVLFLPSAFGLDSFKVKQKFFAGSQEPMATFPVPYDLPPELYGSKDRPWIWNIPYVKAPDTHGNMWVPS
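E. coli-derived human Tdp1, 1 nM final. Cpd preinc 15 min RT; substrate 15 nM final, 5 min RT; AS bead mix 10 ug/ml final, 10 min RT. Signal loss = tyrosine-FITC cleavage. No-enzyme wells = max signal.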
A number is an active result; n = inactive; u = inconclusive; x = no result shown. Hits are enriched below; roughly 18% of the tested compounds scored in any of these assays. Unless noted, the call rests on the fitted dose curve; in most records, active means well fitted curve in the direction sought with a large enough effect; inconclusive means small, poorly fitted or top-dose-only effect, or another doubt; inactive means no such curve, though single readings can be large; an effect the other way counts as inactive or inconclusive.

SMILES	TGFb SMAD3 inh	DT40 TDP1 no CPT	IL-1B inflam inh	TDP1 cell CPT	HepG2 viability	TDP1 inh
CCOC(=O)C1=C(C)NC(C)=C(C(=O)OCC)C1c1cccs1	u	23.1µM	n	u	n	n
OC(CN1CC=C(/C=C/c2ccc(Br)cc2)CC1)c1ccccc1 (configuration not stated)	n	u	-72.7	u	n	x
COc1ccc(CCNC(=O)C2CCN(C(=O)c3cccs3)CC2)cc1	n	n	n	n	n	n
O=C(Nc1nc2c(s1)CCCC2)c1cccs1	n	21µM	n	u	10µM	n
CCNC(=O)c1cnc2sc(N3CCC(C)CC3)nn2c1=O	n	n	x	n	n	n
CCCOc1ccc(C2C(C(=O)c3ccc(C)o3)=C(O)C(=O)N2Cc2ccco2)cc1OCC (configuration not stated)	n	23.1µM	n	u	n	n
CCc1cc(-c2n[nH]c(C)c2-c2nc3ccccc3n2C)c(O)cc1O	n	18µM	u	u	n	n
Fc1ccccc1NC(=S)NC1CCCC1	u	23µM	n	u	n	n
CC(C)(C)c1ccc(N/N=C(\C#N)S(=O)(=O)C(C)(C)C)cc1	u	u	u	4.61µM	n	n
COC(c1ccc(Cl)cc1)(c1ccc(Cl)cc1)C(Oc1nccc(C)n1)C(=O)O (configuration not stated)	u	n	n	n	n	n
CCCCCn1c(CNC(C)=O)nc2ccccc21	n	u	n	u	n	n
COc1ccc2cc(C(C)C(=O)Nc3cccc(S(=O)(=O)N(C)C)c3)ccc2c1 (configuration not stated)	u	23µM	n	u	n	x
Cc1cc(C)c(NC(=O)CSc2nc(COc3ccccc3)nc3ccccc23)c(C)c1	n	18.4µM	-63.5	23.1µM	n	n
CSc1nn(Cc2cccc(Cl)c2)c(N(C(C)=O)C(C)=O)c1S(=O)(=O)c1ccccc1	u	21µM	x	u	n	n
CCOC(=O)c1sc(N/N=C/c2cccc(C)c2)nc1C	n	u	n	u	n	n
CN(C)S(=O)(=O)c1ccc(N2CCCC2)c(C(=O)N2CCN(c3ccc([N+](=O)[O-])cc3)CC2)c1	n	u	n	n	n	n
CCOC(=O)c1sc(Nc2nc(C)cc(C)n2)nc1C	n	6.5µM	n	7.3µM	n	n
CCc1c(C)sc2c1CCN(C(=O)Nc1ccccc1C(F)(F)F)C2c1ccccc1 (configuration not stated)	u	7.3µM	x	u	n	n
CCN1CCN(C(=O)CCc2nnc(CCc3c[nH]c4ccccc34)o2)[C@@H](C)C1=O	n	n	n	n	n	n
CCN(C(=O)C1CCC(CNS(=O)(=O)c2cccc3nsnc23)CC1)c1ccccc1 (configuration not stated)	n	23µM	x	u	n	n
CCc1ccccc1N(C)C	u	n	x	n	n	x
CCCCOCCCNC(=O)C[C@@H]1C[C@@]2(C(=O)OCC)CCCC=C2N(Cc2cccc3ccccc23)C1=O	x	13µM	u	18µM	x	x
CN1CCN(C(=O)c2cc(-c3cccc(Cl)c3)on2)CC1	n	n	n	n	n	n
CCN1CCN(c2cc(N3CCN(C(=O)c4ccco4)CC3)c3c4c(onc24)-c2ccccc2C3=O)CC1	n	9.2µM	-52	7.3µM	25µM	n
O=C1CCCc2ccccc2N1Cc1cccc(Cl)c1	n	9.2µM	n	u	n	n
SMILES	TGFb SMAD3 inh	DT40 TDP1 no CPT	IL-1B inflam inh	TDP1 cell CPT	HepG2 viability	TDP1 inh
O=C(CCCn1c(=S)[nH]c2cc3c(cc2c1=O)OCO3)N1CCN(c2ccccc2)CC1	n	u	n	u	n	n
CCOC(=O)c1c(C)[nH]c(C(C)=NNC(=O)c2cccs2)c1C	n	6.51µM	n	11.6µM	n	n
Cc1nnc(NC(=O)CSc2nc(C(C)C)nc3ccccc23)s1	n	7.1µM	n	6.5µM	n	n
COc1ccc(OC)c(NC(=O)c2cccn2-c2nnc(N3CCCCC3)s2)c1	n	u	x	21µM	n	n
C/C(=N\NC(=O)c1cccs1)c1ccncc1	n	n	n	n	n	x
c1ccc(Cn2nnnc2C(c2ccccc2)N2CCN(Cc3ccncc3)CC2)cc1 (configuration not stated)	n	u	x	u	n	x
Cc1csc(NC(=O)CSc2nc3ccccc3c3c2CCCC3)n1	n	u	n	n	n	n
COCCNC(=O)CSc1nc2cc3c(cc2c(=O)n1Cc1ccc(C(=O)NCCc2ccc(OC)c(OC)c2)cc1)OCO3	n	21µM	x	8.2µM	n	n
C(=N\n1cnnc1)/c1nc2ccccc2[nH]1	n	n	n	n	n	n
COc1ccc(-c2cc3nc(C)c(C)c(N4CCN(C(=O)c5ccoc5)CC4)n3n2)cc1	n	18.4µM	n	u	n	x
CC(CCc1ccccc1)NC(=O)CNC(=O)COc1ccccc1 (configuration not stated)	n	n	n	n	n	n
CCCCNC(=S)N1CCN(c2ccccc2Cl)CC1	n	n	-58	n	n	n
CCOc1ccc2c(c1)C(=NNC(=O)c1ccncc1)c1cc(OCC)ccc1-2	n	5.17µM	n	3.66µM	n	n
CCOC(=O)c1ccc(NS(=O)(=O)c2c(C)nc3sccn3c2=O)cc1	n	16µM	n	16µM	n	x
CC(=O)N1N=C(c2ccc(Cl)cc2)CC1c1ccco1 (configuration not stated)	n	u	n	16µM	n	x
Cc1occc1C(=O)N(C)Cc1nc(-c2ccc(Cl)cc2)no1	n	21µM	n	26µM	n	x
NC(=S)Nc1cc(Cl)ccc1Cl	n	13µM	n	15µM	n	n
CCC(C)NC(=O)c1ccccc1NC(=O)C1CCN(S(=O)(=O)Cc2ccccc2)CC1 (configuration not stated)	n	u	x	u	n	n
COc1cc(C)ccc1OCCSc1nnc(-c2ccc(C)cc2)o1	n	u	x	u	n	n
COc1ccc(/C=C/C(=O)Nc2cc(C(F)(F)F)ccc2Cl)cc1OC	n	u	u	29.1µM	n	n
COc1ccc(CNCC(O)COc2ccc(C(C)(C)c3ccccc3)cc2)cc1 (configuration not stated)	u	u	-100	u	n	x
